From PubChem BioAssay AID504834 (National Center for Advancing Translational Sciences (NCATS), 2011)
In all, about 320,000 compounds went through this assay and about 22,000 (6.9%) were called active. Inconclusive results (about 27%) are left out. This is one part of a sample in which actives are shown more often than they occur. Calls come from the whole dose curve; as a rule, active = well fitted inhibition curve with a large enough effect; inconclusive = small, poorly fitted or top-dose-only effect, or another doubt; inactive = no such curve, though single readings can be large or run the other way.

Assay: Primary qHTS for delayed death inhibitors of the malarial parasite plastid, 96 hour incubation
Conditions: P. falciparum luciferase reporter growth; series mostly up to 28.7 µM; activity change, negative = inhibition: at the top concentration
How it was run: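 Delayed-death screen, second-generation endpoint: infected erythrocytes, 2% hematocrit, 0.05% parasitemia final; 96 hours at 37 C, 5% CO2; luciferase detection reagent; luminescence decrease equals reduced growth.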
% is set by controls: 0 for no effect and ±100 for the full control effect; potency is the fitted concentration of half-maximal effect.

Compound	activity change, negative = inhibition	Potency
Cc1cccc(NC(=O)Nc2cccc(Oc3c(F)c(F)c(F)c(F)c3F)c2)c1	–	2.08 µM (active)
COc1cc(N2C(=O)CSC2=S)cc(OC)c1OC	8.02% (inactive)	–
COc1ccc(NC(=O)CN2C(=O)CSc3ccc(S(=O)(=O)N4CCC(C)CC4)cc32)cc1	13.9% (inactive)	–
Cn1c(SCC(=O)N2CCCC2)nnc1-c1ccc2c(c1)OCO2	-17.5% (inactive)	–
N#Cc1ccc(Oc2cc(C(F)(F)F)nc(-c3ccccn3)n2)cc1	115% (inactive)	–
Cc1ccc(C(=O)NNc2ncnc3ccccc23)cc1	-13.1% (inactive)	–
CC1CN(C(=O)COC(=O)c2cccc(NS(=O)(=O)c3ccccc3)c2)CC(C)O1 (stereo not given)	-10.8% (inactive)	–
O=C(NN1C(=O)C2C3C=CC(O3)C2C1=O)c1ccncc1 (stereo not given)	31.8% (inactive)	–
CCOc1ccc(N(CC(=O)NCC2CCCO2)S(=O)(=O)c2ccc(C)cc2)cc1 (stereo not given)	17.6% (inactive)	–
CCOC(=O)c1nnn2c1nc(N1CCN(c3ccccc3)CC1)c1ccccc12	–	2.62 µM (active)
CC(=O)Nc1ccc(NC(=O)COc2ccc(-c3ccccc3)cc2)cc1	-13.8% (inactive)	–
O=C(COc1ccc(Cl)cc1)Nc1ccc2c(c1)OCO2	45.3% (inactive)	–
Cc1cc(NC(=O)Nc2ccc(Cl)cc2)n(-c2ccccc2)n1	14.1% (inactive)	–
Cc1cc2c(cc1S(=O)(=O)NCc1ccc(Cl)cc1)OCC(=O)N2	-23.1% (inactive)	–
Cc1cc2c(cc1S(=O)(=O)CCC(=O)NCc1ccccc1)OCC(=O)N2	3.56% (inactive)	–
CCN(Cc1ccncc1)C(=O)CCc1ccccc1	–	13.1 µM (active)
Cc1ccc(NC(=S)N(CCN(C)C)Cc2cccs2)cc1C	14.5% (inactive)	–
Cc1ccc(S(=O)(=O)N2CCN(C(=O)N3CCOCC3)CC2)c(C)c1	0% (inactive)	–
O=C(N/N=C/c1sc(N2CCCCC2)nc1-c1cccs1)c1cccnc1	–	2.08 µM (active)
COc1ccc(N(C)S(=O)(=O)c2ccc3c(c2)CC(C)N3C(=O)C2CC2)c(OC)c1 (stereo not given)	11.3% (inactive)	–
CCOC(=O)C1=C(c2ccc(OC)cc2)C(=O)c2ccccc2C1=O	2.89% (inactive)	–
COc1ccccc1N(CC(=O)N1CCCCC1)S(=O)(=O)c1ccccc1	–	11.7 µM (active)
O=S(=O)(c1ccc(Br)c2ccccc12)N1CCOCC1	-21.3% (inactive)	–
CCc1[nH]nc(C(=O)N2CCCC(CO)(Cc3ccc(F)cc3F)C2)c1C (stereo not given)	0% (inactive)	–
c1ccc(-c2ccc(OCCN3CCOCC3)cc2)cc1	-12.9% (inactive)	–
CC(CCn1cccn1)NC(=O)CCc1nnc(CCc2ccccc2)o1 (stereo not given)	22% (inactive)	–
CCOC(=O)c1sc(NC(=O)c2sc(C)nc2C)nc1C	32.2% (inactive)	–

Compound	activity change, negative = inhibition	Potency
O=S(=O)(NCCNS(=O)(=O)c1ccccc1)c1ccccc1	50.1% (inactive)	–
C=C(C)COc1ccc(-c2n[nH]c(C)c2-c2ccccc2OC)c(O)c1	–	11.7 µM (active)
Cc1ccc(S(=O)(=O)NNC(=S)NC(C)(C)C)cc1	-0.316% (inactive)	–
O=C(CC1(O)C(=O)N(CN2CCOCC2)c2ccccc21)c1ccccc1 (stereo not given)	-18.4% (inactive)	–
COc1ccc(C(CNC(=O)COc2ccc([N+](=O)[O-])cc2)N2CCCCC2)cc1 (stereo not given)	-21.8% (inactive)	–
CCOC(=O)C1CCN(S(=O)(=O)c2c(C)noc2C)CC1	13.3% (inactive)	–
COc1ccc(CNC(=O)COC(=O)c2c(C)nn(-c3ccccc3)c2C)cc1OC	53.4% (inactive)	–
COc1ccc(CNC(=O)COC(=O)CCS(=O)(=O)c2ccc(C)cc2)cc1OC	3.65% (inactive)	–
O=C(COc1ccc(Cl)cc1Cl)N/N=C/c1ccccn1	-9.1% (inactive)	–
COc1ccc(Sc2nc(-c3ccccc3)ncc2OC)cc1	15.8% (inactive)	–
CCN1CCN(C(=O)Cn2nc(C)n3c(cc4c(OC)cccc43)c2=O)CC1	-29.1% (inactive)	–
CCOC(=O)N1CCN(C(=O)C2CCN(S(=O)(=O)c3cc(Cl)ccc3OCC)CC2)CC1	38.7% (inactive)	–
CC1CCCC(C)N1C(=O)COC(=O)COc1ccccc1C#N (stereo not given)	-0.308% (inactive)	–
O=C(c1ccccc1-c1ccccc1)N1CCOCC1	31% (inactive)	–
O=C(Nc1ccccc1)N1CCC(C(=O)N2CCN(Cc3ccccc3)CC2)CC1	-19.7% (inactive)	–
Cc1ccsc1-c1cc(C(=O)O)c2c(ccc3ccccc32)n1	42.5% (inactive)	–
O=C(NCCc1ccccc1)Oc1ccc(Cl)cc1	83.8% (inactive)	–
CCCc1cc(=O)oc2cc(OCC(=O)Nc3ccc(CN4CCOCC4)cc3)c(Cl)cc12	–	10.4 µM (active)
CCSc1nc2sc3c(c2c(=O)n1-c1ccc(C)cc1)CCN(C)C3	–	0.928 µM (active)
O=C(c1ccc(Oc2ccc(Cl)cc2)c([N+](=O)[O-])c1)N1CCCC1	-13.7% (inactive)	–
Cc1nn(-c2ccccc2)c(C)c1C(=O)OCC(=O)NC(=O)NC1CCCCC1	5.23% (inactive)	–
NS(=O)(=O)c1cccc(NC(=O)CC23CC4CC(CC(Br)(C4)C2)C3)c1	23.8% (inactive)	–
COc1cc(-c2cc(C(=O)OCC(=O)Nc3ccc4c(c3)OCO4)c3ccccc3n2)cc(OC)c1OC	–	inactive
COc1cccc(C(=O)NNC(=O)c2cccc(F)c2)c1	–	0.37 µM (active)
Cc1cccc(OP(=O)(Oc2cccc(C)c2)OC(c2ccccc2)C(F)(F)F)c1 (stereo not given)	–	13.1 µM (active)
CCCCn1c(SCc2ncc(-c3ccccc3)o2)nc2cc(S(N)(=O)=O)ccc21	–	14.7 µM (active)
O=C1c2ccccc2C(O)N1Cc1ccccc1Cl (stereo not given)	59.3% (inactive)	–

Compound	activity change, negative = inhibition	Potency
COc1c(O)cc2oc(-c3ccc(O)c(O)c3)cc(=O)c2c1O	81.9% (inactive)	–
O=[N+]([O-])c1ccc(NC(=S)N2CCN(c3ccccn3)CC2)cc1	0% (inactive)	–
COc1ccc(C(=O)NCC2CCCCC2)cc1S(=O)(=O)N1CCCC1	-107% (inactive)	–
C/C(=N\NC(=S)NCc1ccccc1)C1CCCCC1	–	6.57 µM (active)
COc1ccc(C(=O)CCc2ccccc2O)c(OC)c1	46.9% (inactive)	–
O=C(Nc1ccnn1C1CCN(Cc2cccc(OCCO)c2)CC1)C1CCCC1	-2.73% (inactive)	–
CC1=CC(C)(C)NC(=S)N1NC(=O)c1ccccc1Cl	18.6% (inactive)	–
CCc1c(C)nc(SCC(=O)NC2CCCC2)[nH]c1=O	0% (inactive)	–
CCCn1cc(SCC(N)=O)c2ccccc21	42% (inactive)	–
Cc1nnc2n1N=C(c1ccc3c(c1)NC(=O)CO3)CS2	-25.6% (inactive)	–
CC(NS(=O)(=O)c1ccccc1)c1n[nH]c(=S)n1-c1ccccc1 (stereo not given)	-8.92% (inactive)	–
CNS(=O)(=O)c1cccc(C(=O)NCC2CCCCC2)c1	17.8% (inactive)	–
O=CN1CCN(C(=O)c2ccc(Br)o2)CC1	-8.76% (inactive)	–
FC(F)(F)c1cccc(Cc2noc(CN3CCC(N4CCCCC4)CC3)n2)c1	11.2% (inactive)	–
O=C(NCC(=O)N1CCC2(CC1)NCCc1[nH]cnc12)c1ccc(Br)cc1	39.1% (inactive)	–
COC(=O)c1sccc1NC(=S)Nc1ccc(C)cc1	2.1% (inactive)	–
CC(=O)Nc1nc2c(s1)C(=O)NCC(C)(C)C2	1.08% (inactive)	–
O=C(COC(=O)c1ccccc1Cl)NC1CCCCCCC1	22.8% (inactive)	–
Cc1nc2sc3c(c2c(=O)n1NC(=O)CCl)CCCC3	-26.3% (inactive)	–
CCOC(=O)N1CCN(C(=O)COc2ccc3oc4c(c3c2)CCCC4)CC1	-5.29% (inactive)	–
Cc1cc(=O)[nH]c(N/N=C/c2ccc3c(c2)OCCO3)n1	78.7% (inactive)	–
CCCOc1ccc(NC(=O)C2OC3OC(C)(C)OC3C3OC(C)(C)OC23)cc1 (stereo not given)	–	10.4 µM (active)
COc1ccc(CCNc2ncnc3c2nnn3Cc2ccccc2)cc1	–	2.94 µM (active)
Cc1ccc(NC(=O)C2CCCN2S(=O)(=O)c2cccc3cccnc23)c(C)c1 (stereo not given)	-6.33% (inactive)	–
Cn1c(=O)cc(SCC(=O)N2CCN(C(=O)c3ccco3)CC2)c2ccccc21	-22% (inactive)	–
COc1ccccc1OCC(=O)OCc1cc(-c2ccco2)on1	30.4% (inactive)	–
COc1ccc(C(C(=O)NC2CCCCC2)N(C(=O)CCl)c2ccccc2Cl)cc1 (stereo not given)	–	0.294 µM (active)

Compound	activity change, negative = inhibition	Potency
O=c1[nH]c(=O)n(-c2ccc(F)cc2)c(O)c1C=NCCN1CCCCC1	-0.537% (inactive)	–
CCC(=O)Nc1cccc(NC(=O)c2cccnc2)c1	–	13.1 µM (active)
COc1ccc(CC(=O)Nc2c(C(N)=O)oc3ccccc23)cc1	25.4% (inactive)	–
CCOC(=O)c1sc(=NC(=O)c2ccc(Br)cc2)n(C)c1C	65.4% (inactive)	–
CCN(CC)S(=O)(=O)c1cccc(C(=O)Nc2ccccc2)c1	-28% (inactive)	–
O=C(NCCN1CCOCC1)/C(=C/c1ccc(F)cc1)NC(=O)c1ccccc1	4.97% (inactive)	–
CCOC(=O)N1CCC(C(N)=O)CC1	-38.4% (inactive)	–
O=c1ccc2cc(S(=O)(=O)NCCCc3ccccc3)ccc2[nH]1	37.4% (inactive)	–
CCOc1ccc(N(C)S(=O)(=O)c2cnc[nH]2)cc1	0.69% (inactive)	–
CN(C)S(=O)(=O)c1cccc(C(=O)OCC(=O)N2CCCC2=O)c1	22.9% (inactive)	–
O=C(CNC(=O)c1ccccc1Br)NCCSc1ccc(Br)cc1	9.38% (inactive)	–
CC(C)(C)[Si](OCC[C@@H]1C[C@@]1(C)[C@@H](NP(=O)(c1ccccc1)c1ccccc1)c1ccccc1)(c1ccccc1)c1ccccc1	–	2.33 µM (active)
Cc1ccc(/C=C2\SC(=S)N(CCC(=O)Nc3ccc(O)cc3)C2=O)cc1	46.5% (inactive)	–
O=C(CN1CCN(c2ccccc2)CC1)Nc1ccc(F)cc1	10.7% (inactive)	–
O=C(CCl)Nc1ccc(Sc2ccc(NC(=O)CCl)cc2)cc1	–	1.85 µM (active)
CC(NCc1cccs1)C(=O)Nc1cc(Cl)cc(Cl)c1 (stereo not given)	-2.74% (inactive)	–
COc1ccccc1NC(=O)CSc1nnc(Cn2nnc(-c3ccccc3)n2)n1-c1ccccc1	–	7.38 µM (active)
CC1=C(C(=O)OCC2CCCCC2)C(c2ccc(F)cc2)NC(=O)N1 (stereo not given)	1.16% (inactive)	–
Cc1ccc(N2CC(C(=O)Nc3ccc(S(=O)(=O)N4CCCC4)cc3)CC2=O)cc1C (stereo not given)	49.4% (inactive)	–
COc1cc(NC(=O)c2ccc(-c3csc(C)n3)cc2)c(OC)cc1Cl	–	4.15 µM (active)
Cc1ccc(C(=O)OC(C)CN2CCOCC2)cc1 (stereo not given)	–	5.86 µM (active)
O=[N+]([O-])c1cccc(S(=O)(=O)N2CCCCCC2)c1	10.5% (inactive)	–
COc1ccc(C(=O)Nc2c(N)nc(SCC(=O)Nc3ccc(C(C)=O)cc3)[nH]c2=O)cc1	-14.7% (inactive)	–
O=C(Cn1c(-c2ccccn2)nc2ccccc21)NCCN1CCOCC1	-0.622% (inactive)	–
